Results filed as inconclusive are left out. Calls of active or inactive are those of the source. The call rests on the fitted dose curve; in most records, active means well fitted curve in the direction sought with a large enough effect; inconclusive means small, poorly fitted or top-dose-only effect, or another doubt; inactive means no such curve, though single readings can be large; an effect the other way counts as inactive or inconclusive.
Columns and labels:
[1] = molecular target: Glutathione peroxidase 1 (Homo sapiens) (UniProt P07203); experiment: Primary qHTS Assay for Inhibitors of Recombinant Selenoprotein Glutathione Peroxidase 1 (GPX1) (AID 1845191); further: nearly all actives have a fitted effect of over 65% in size; on activity, negative = inhibition: on the % scale 0 is the no-effect control and ±100 the full control effect
Glutathione peroxidase 1 (Homo sapiens), sequence (P07203 whole entry, looked up): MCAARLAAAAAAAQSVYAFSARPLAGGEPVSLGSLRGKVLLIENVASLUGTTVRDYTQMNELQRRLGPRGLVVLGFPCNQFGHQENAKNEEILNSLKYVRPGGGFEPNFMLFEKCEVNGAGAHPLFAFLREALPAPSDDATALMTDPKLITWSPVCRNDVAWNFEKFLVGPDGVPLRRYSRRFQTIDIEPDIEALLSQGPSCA
Method in brief: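 NADPH consumption tracked by fluorescence at 340/450 nm between t=0 and t=15 min, room temperature. Final mix: 10 nM GPX1, 100 nM glutathione reductase, 1 mM GSH, 0.5 mM NADPH, 0.5 mM cumene hydroperoxide, 0.01% BSA; 30 min compound–enzyme preincubation.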

[2] = molecular target: Phospholipid hydroperoxide glutathione peroxidase GPX4 (Homo sapiens) (UniProt P36969); experiment: Primary qHTS Assay for Inhibitors of Recombinant Selenoprotein Glutathione Peroxidase 4 (GPX4) (AID 1845192); further: nearly all actives have a fitted effect of over 65% in size; on activity change, negative = inhibition: series mostly up to about 50 µM; on the % scale 0 is the no-effect control and ±100 the full control effect
Phospholipid hydroperoxide glutathione peroxidase GPX4 (Homo sapiens), sequence (P36969 whole entry, looked up): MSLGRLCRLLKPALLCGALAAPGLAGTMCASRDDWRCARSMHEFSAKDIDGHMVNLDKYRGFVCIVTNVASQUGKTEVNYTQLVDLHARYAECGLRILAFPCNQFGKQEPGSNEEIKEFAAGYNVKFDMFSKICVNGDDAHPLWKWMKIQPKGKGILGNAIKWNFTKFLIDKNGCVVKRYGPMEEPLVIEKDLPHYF
Method in brief: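 NADPH consumption followed by fluorescence at 340/450 nm, t=0 and after 15 min at room temperature. Reaction started with cumene hydroperoxide (0.5 mM final) after 30 min compound–GPX4 preincubation; final 200 nM GPX4, 100 nM GR, 1 mM GSH, 0.5 mM NADPH.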

[3] = molecular target: Luciferin 4-monooxygenase (Photinus pyralis) (UniProt P08659); experiment: Primary firefly luciferase (FLuc) qHTS assay for identification of artifact compounds. (AID 1845220); further: nearly all actives have a fitted effect of over 60% in size;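 on activity change, negative = inhibition: series mostly up to about 54 µM; plate controls were DMSO vehicle for no effect and no enzyme for full effect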
Method in brief: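 Cell-free, 1536-well qHTS. Buffer pH 7.6 with 0.01% Tween-20 and 0.05% BSA; 10 uM D-luciferin, 10 uM ATP; 10 nM P. pyralis luciferase; luminescence after 5 min.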

[4] = Primary fluorescence-based thiol-reactive (MSTI) qHTS assay for identification of artifact compounds. (AID 1845221); further: nearly all actives have a fitted effect of over 65% in size; further: potency means the concentration at half of the fitted maximal effect;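 on activity change, negative = thiol reactive: series mostly up to about 54 µM; thiol-reactive compounds lower the probe fluorescence signal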
Method in brief: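 Thiol-reactive compounds detected by quenching of 4 uM MSTI fluorescence (525/598 nm) after 1 h room-temperature dark incubation in PBS pH 7.4, 2% DMSO. qHTS titration; percent inhibition Hill-fitted against Acetyl-MSTI/MSTI controls.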

[5] = system: Nanoluciferase (engineered Oplophorus gracilirostris luciferase); experiment: Primary Nanoluciferase (NLuc) qHTS assay for identification of artifact compounds. (AID 1845222);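 further: series mostly up to about 54 µM; 0% = DMSO and -100% = no enzyme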
Method in brief: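 Compounds are pinned into diluted (1:55) conditioned medium of NLuc-expressing S16 cells and held 15 min at room temperature protected from light. Nano-Glo substrate follows, and luminescence is read 5 min later.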

C=CCc1ccc(O[C@@H]2O[C@H](CO)[C@@H](O)[C@H](O)[C@H]2O)c(OC)c1
inactive: Potency [1] | Potency [2] | Potency [3] | Potency [5]
active: Potency [4] 7.36 µM

C/C=C/C=C/C=C/C(=O)O[C@@H]1[C@@H](OC)C2=C(C(=O)N(C(C)C(=O)O)C2)[C@@]2(C)CCCC(C)(C)[C@H]12 (stereo not given in full)
inactive: Potency [1] | Potency [2] | Potency [3] | Potency [4] | Potency [5]

CC1CCC2C(C)(C)C(O)CCC2(C)C12Cc1c(O)cc3c(c1O2)CN(C(CCC(N)=O)C(=O)O)C3=O (stereo not given)
inactive: Potency [1] | Potency [2] | Potency [3] | Potency [4] | Potency [5]

CO[C@@]12CC3[C@@H]([C@@H](O)[C@@H](OC(C)=O)C4[C@](C)(COC(C)=O)CCC[C@]34C)[C@@H](C)C1=CC(=O)O2 (stereo not given in full)
inactive: Potency [1] | Potency [2] | Potency [3] | Potency [4] | Potency [5]

CC1(C)CC[C@]2(C(=O)O[C@@H]3O[C@H](CO)[C@@H](O)[C@H](O)[C@H]3O)CC[C@]3(C)C(=CCC4[C@@]5(C)C[C@@H](O)[C@H](O)C(CO)(CO)C5CC[C@]43C)C2[C@@H]1O (stereo not given in full)
inactive: Potency [1] | Potency [2] | Potency [3] | Potency [4] | Potency [5]

NC(=O)[C@H]1CCCCc2c1[nH]c1ccc(Cl)cc21
inactive: Potency [1] | Potency [2] | Potency [3] | Potency [4] | Potency [5]

CC1(C)CC[C@]2(C(=O)O[C@@H]3O[C@H](CO)[C@@H](O)[C@H](O)[C@H]3O)CC[C@]3(C)C(=CCC4[C@@]5(C)C[C@@H](O)[C@H](O)[C@@](C)(CO)C5CC[C@]43C)C2C1 (stereo not given in full)
inactive: Potency [1] | Potency [2] | Potency [3] | Potency [4] | Potency [5]

CC1CCC2C(C(=O)O)=CC3CC(C)(C)CC132 (stereo not given)
inactive: Potency [1] | Potency [2] | Potency [3] | Potency [5]
active: Potency [4] 23.8 µM

C[C@@H]1O[C@@H](O[C@H]2[C@H](O)[C@@H](O)[C@H](OC[C@H]3O[C@@H](OC(=O)[C@]45CCC(C)(C)C[C@H]4C4=CCC6[C@@]7(C)C[C@H](O)[C@H](O[C@@H]8O[C@H](CO)[C@@H](O)[C@H](O)[C@H]8O)[C@@](C)(C(=O)O)C7CC[C@@]6(C)[C@]4(C)CC5)[C@H](O[C@@H]4O[C@H](CO)[C@@H](O)[C@H](O)[C@H]4O)[C@@H](O)[C@@H]3O)O[C@@H]2CO)[C@H](O)[C@H](O)[C@H]1O (stereo not given in full)
inactive: outcome [1] inactive [at 9.52 µM] | activity change, negative = inhibition [2] 0.162% [at 9.73 µM] | outcome [3] inactive [at 11.6 µM] | activity change, negative = thiol reactive [4] 1.9% [at 11.5 µM] | activity, negative = inhibition [5] 4.14% [at 11.6 µM]

C=C(C)[C@@H](C)[C@H]1O[C@]23C[C@]4(CO2)C(CCC2[C@@]5(C)CC[C@H](O[C@@H]6OC[C@H](O)[C@H](O[C@@H]7O[C@H](CO)[C@@H](O)[C@H](O)[C@H]7O)[C@H]6O[C@@H]6O[C@@H](CO)[C@H](O)[C@H]6O)C(C)(C)C5CC[C@]24C)C3[C@@](C)(O)[C@@H]1OC(C)=O (stereo not given in full)
inactive: Potency [1] | Potency [2] | activity change, negative = inhibition [3] 4.34% [at 11.6 µM] | activity change, negative = thiol reactive [4] 6.68% [at 11.5 µM] | activity, negative = inhibition [5] 4.88% [at 11.6 µM]

COc1ccc(C(=O)O[C@H]2CC(C)=CC[C@@]3(C)[C@@H](OC(C)=O)C[C@@](O)(C(C)C)[C@H]23)cc1
inactive: Potency [1] | Potency [2] | Potency [3] | Potency [4] | Potency [5]

CCNC(=O)[C@@H]1CCCN1C(=O)[C@H](CCCN=C(N)N)NC(=O)[C@H](CC(C)C)NC(=O)[C@@H](C)NC(=O)[C@H](Cc1ccc(O)cc1)NC(=O)[C@H](CO)NC(=O)[C@H](Cc1c[nH]c2ccccc12)NC(=O)[C@H](Cc1cnc[nH]1)NC(=O)[C@@H]1CCC(=O)N1
inactive: Potency [1] | Potency [2] | Potency [3] | Potency [4] | Potency [5]

CC(C)c1cc2c(c(O)c1O[C@@H]1O[C@H](CO)[C@@H](O)[C@H](O)[C@H]1O)CC1(O)CCC(O)C(C)(C)C1CC2 (stereo not given in full)
active: Potency [4] 9.22 µM
inactive: Potency [1] | Potency [2] | Potency [3] | Potency [5]

NCCCC[C@H](NC(=O)[C@@H]1Cc2ccccc2CN1C(=O)CCC(=O)c1ccccc1)C(=O)NCC(c1ccccc1)c1ccccc1
inactive: Potency [1] | Potency [2] | Potency [3] | Potency [4] | Potency [5]

CC(CCC1(O)OC2CC3C4CCC5CC(O[C@@H]6O[C@H](CO)[C@@H](O)[C@H](O)[C@H]6O[C@@H]6OC[C@@H](O)[C@H](O)[C@H]6O)C(O)CC5(C)C4CCC3(C)C2C1C)CO[C@@H]1O[C@H](CO)[C@@H](O)[C@H](O)[C@H]1O (stereo not given in full)
inactive: Potency [1] | Potency [2] | activity change, negative = inhibition [3] 1.24% [at 11.6 µM] | activity change, negative = thiol reactive [4] -13.7% [at 11.5 µM] | activity, negative = inhibition [5] 4.39% [at 11.6 µM]
